Pf growth 48h: inhibits P. falciparum growth in the first generation, 48 h; P. falciparum luciferase growth in erythrocytes, 48 h; Potency, µM (highest dose often 28.7 µM), for inactives: at the top dose activity change, negative = inhibition, most hits filed as inhibitors; hit rate 5.9% among 310,000; AID 504832; further: potency means the concentration at half of the fitted maximal effect; on the % scale 0 is the no-effect control and ±100 the full control effect
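Firefly luciferase activity from engineered P. falciparum reports growth; inhibitors lower the luminescent signal. Cultures contained 2% hematocrit erythrocytes at 0.1% final parasitemia.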
Cycloheximide cs: affects cycloheximide protein synthesis inhibition readout, counter-screen. cell reporter, cycloheximide protein synthesis inhibition counterscreen. max response, %. hit rate 12% among 300,000. AID 2314; in the data active means max response mostly above about 13%, no sharp cut-off; inactive means mostly below about 14%; further: read at 38.3 µM for the half of the compounds with a filed dose; 0% is about no effect
Pf growth 96h: inhibits malaria parasite growth, 96 h; Potency, µM (titrated, usually from 28.7 µM), without a hit: at the highest dose activity change, negative = inhibition, hits mostly inhibitors; hit rate 6.9% among 320,000; P. falciparum luciferase reporter growth, 96 h; further: potency means the concentration at half of the fitted maximal effect; on the % scale 0 is the no-effect control and ±100 the full control effect
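Plates of compound plus infected erythrocytes (2% hematocrit, 0.05% parasitemia final) incubate 96 hours, 37 C, 5% CO2. Detection reagent added; reduced luminescence from the parasites' luciferase reporter flags inhibition.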
Shiga toxin inh: blocks Shiga toxin action in Vero cells. Vero cells, Shiga toxin protein synthesis inhibition reporter. inhibition, % at 38.7 µM. hit rate 9.2% among 290,000. AID 2315; in the data active means inhibition mostly above about 28%, no sharp cut-off; inactive means mostly below about 43%; further: 0% is about no effect
The depositor's hits bear a star; u = inconclusive; x = not tested or not shown; + = active, no number; [ ] = another dose, or the depositor's remark. A selection: hits, their analogues and other compounds. The true share with any hit is near 21%. Unless noted, the call rests on the fitted dose curve; in most records, active means well fitted inhibition curve with a large enough effect; inconclusive means small, poorly fitted or top-dose-only effect, or another doubt; inactive means no such curve, though single readings can be large or run the other way.

SMILES | Pf growth 48h | Cycloheximide cs | Pf growth 96h | Shiga toxin inh
COc1cc(N2CCCC2)c(OC)cc1/C=c1/sc2nc3ccccc3n2c1=O | 33% | -2 | 2% | 13
Cn1cnnc1SCc1ccc(C(=O)N/N=C(\CCC(=O)O)c2ccc(C(C)(C)C)cc2)cc1 | 14% | 14* | 22% | 32*
CCN(Cc1ccncc1)C(=S)Nc1c(C)cccc1C | 22% | -1 | 2.1µM* | -2
O=C(NC1CCCCCCC1)c1ccco1 | 0% | 18* | x | 43*
CC1=C(C(=O)OC(C)C)C(c2cccs2)C(C(=O)OC(C)C)=C(C)N1 | 13µM* | -1 | u | -5
CCOC(=O)c1cc(NC(=O)N(C(C)C)C(C)C)c(C)nc1C | 30% | -4 | u | -16
CN(C)/C=N/c1c(C#N)cnn1-c1ccc(C(F)(F)F)cn1 | 8% | -6 | 0% | -7
COc1ccc(CNCc2c(F)cccc2F)cc1OC | 15% | -3 | u | -2
CCc1ccc(NC(=O)Cc2ccc(OC)cc2)cc1 | 49% | 28* | 112% | 41*
COc1cccc(CN(C)C(=O)c2cccc(OCc3ccccc3)c2)c1 | 11% | 8 | 33% | 22
Cc1ccccc1CN1CCCC(C(=O)Nc2ccccc2Oc2cccnc2)C1 (stereo not drawn) | 2.6µM* | -8 | 3% | 11
Cc1ccc(Nc2cc(C)c3c(O)cccc3n2)cc1C | 2.6µM* | 46* | 2.6µM* | 76*
Clc1cccc(-c2nc(-c3ccccn3)no2)c1 | -79% | 16 | 7.4µM* | 16
Cc1cccc(C(=O)N2CCC(=O)N(C(COCc3cccc(C(F)(F)F)c3)Cc3ccccc3)CC2)c1 (stereo not drawn) | u | -2 | 9.3µM* | -3
CCN(Cc1ccncc1)C(=O)c1cc(Br)cc(Br)c1O | 2% | -7 | -33%[1.15 µM] | -5
CN1CCC(=O)N(CCOc2ccccc2)CC1 | -1% | 6 | -12% | -7
O=C(COC(=O)c1cc(Cl)ccc1O)NCC1CCCO1 (stereo not drawn) | 25% | x | -7% | x
Cc1ccc(C(=O)N/C(=C/c2ccco2)C(=O)Nc2cccc(C(=O)O)c2)cc1 | -8% | 22* | u | 28
COc1ccc(C2N=C(c3ccccc3)C(C)(C)N2O)cc1OC (stereo not drawn) | -4% | -2 | 2% | 18
CN(C)CCC(=O)N1c2ccccc2Sc2ccc(C(F)(F)F)cc21 | 29% | -3 | 0% | -10
Cc1ccc(N=Nc2c(O)[nH]c3ccc(F)cc23)cc1 | 284% | 50* | 436% | 67*
COc1ccc(CCN2C(=O)C(O)=C(C(=O)c3ccco3)C2c2cccs2)cc1OC (stereo not drawn) | 13% | 1 | -11% | 2
COCCN(Cc1cc2cc(C)cc(C)c2nc1Cl)C(=O)Nc1ccccc1 | u | 16* | 0% | -13
COc1c(-c2ccccc2)oc2c(ccc3occc32)c1=O | -27% | x | -23% | x
O=C(CCn1cnc2ccccc21)N/N=C/c1ccc(O)cc1 | 39% | 3 | 41% | 12
SMILES | Pf growth 48h | Cycloheximide cs | Pf growth 96h | Shiga toxin inh
CCN(CC)S(=O)(=O)c1c(OC)cc(C)c(Cl)c1C | u | 5 | 5% | -3
CCC1CCCCN1Cc1nc(Cc2ccccc2Cl)no1 (stereo not drawn) | u | 1 | u | 29
Cc1ccc2cc(CCNC(=O)c3cccs3)c(=O)[nH]c2c1 | 72% | 25* | -19% | 38
CN1CCC(N(C)C(=S)Nc2ccc(SC(F)F)cc2)CC1 | -12% | 24* | -21% | +
COCCNC(=O)CN(C(=O)CCC(=O)Nc1ccccn1)c1ccc(C)c(C)c1 | -18% | 8 | 9.3µM* | x
CCOc1ccc(NC(=O)c2ccccc2SC)cc1 | 123% | 50* | 55% | 59*
O=c1[nH]cc(S(=O)(=O)N2CCOCC2)c(=O)[nH]1 | 50% | x | 8% | x
COc1ccc(C2/C(=C(\O)c3ccc4c(c3)OCCO4)C(=O)C(=O)N2CCCN(C)C)cc1 (stereo not drawn) | -28% | -8 | 3% | -23
O=C(CCC(=O)N1CCCC1)N1CCCC1 | 31% | -2 | 37% | 7
CCOC(=O)Cc1csc(NC(=O)c2cccnc2)n1 | 22% | -1 | -16% | -2
Cc1nn(C)c(NC(=O)c2ccc(Cl)cc2Cl)c1Br | -19% | -1 | 0% | -7
COc1cc(C(=O)NCC(c2ccco2)N2CCc3ccccc32)cc(OC)c1OC (stereo not drawn) | -14% | x | -17% | x
N#Cc1ccccc1OCC(=O)OCC(=O)NC1CCCC1 | 13% | x | -3% | x
C=CCN(c1ccccc1)S(=O)(=O)c1cc2c(cc1C)NC(=O)CO2 | 3% | -2 | u | 7
Cc1nnc(SCc2cccc(CSc3nnc(C)s3)c2)s1 | 88% | 35 | x | 59
CCOc1ccc(/C=C/C(=O)c2c(O)c3ccccc3oc2=O)cc1 | 26% | -2 | 106% | -8
O=C(NCc1cn2ccccc2n1)c1ccccc1 | 72% | 10 | -18% | 21
CCCCn1c(N)c(N(CC)C(=O)CCNC(=O)NC23CC4CC(CC(C4)C2)C3)c(=O)[nH]c1=O | -30% | 2 | -6% | -1
CC1=NNC(=O)/C1=C\c1cn(-c2ccccc2)nc1-c1ccc(F)cc1 | 5.2µM* | 1 | 54% | 22
COc1cc(NC(=O)COC(C)=O)c(C)cc1[N+](=O)[O-] | 13% | -6 | -1% | -17
Oc1ccc(N2Cc3ccccc3C2)cc1 | -3% | 20* | 30% | 15
CC(=O)Nc1sc2c(c1CN1CCN(c3ccc(F)cc3)CC1)CCCC2 | x | -4 | 9.3µM* | -16
Cc1cc(-c2nnc(CCC(=O)N(CC3CC3)CC3CCCO3)o2)no1 (stereo not drawn) | 38% | 1 | u | 4
Cc1ccc(-n2cc(CNCCCn3ccnc3C)c(-c3ccc(F)cc3)n2)cc1 | 2.3µM* | 2 | 23% | 4
O=C(NCC1CCCO1)c1ccccc1-c1nc(-c2ccccc2F)no1 (stereo not drawn) | 32% | 15 | 32% | -4
SMILES | Pf growth 48h | Cycloheximide cs | Pf growth 96h | Shiga toxin inh
F/C(COc1ccc2c(c1)[nH]c1ccccc12)=C1/CN2CCC1CC2 | u | 36* | 11µM* | 57*
CN(C)S(=O)(=O)c1ccc(C(=O)NCc2ccc3[nH]c4c(c3c2)CCCC4)cc1 | -21% | -3 | u | -5
COc1ccccc1OCc1cc(C(=O)NCc2ccc(N3CCCC3=O)cc2)no1 | u | 42* | -11% | 18
CCC(CC)C(=O)N1CC(=O)Nc2ccc(C)cc2C1c1ccccc1 (stereo not drawn) | u | -3 | u | -7
CCN(CC)C(CNC(=O)c1cc(=O)[nH]c2ccccc12)c1ccccc1Cl (stereo not drawn) | -17% | 5 | -2% | -10
S=C(NCc1ccncc1)Nc1ccc(Cl)cc1Cl | -35% | 8 | 23% | 3
CCCCOC(=O)c1ccc(O)cc1 | 39% | 11 | 12% | 14
COc1ccccc1-n1cnc2cc(NS(=O)(=O)c3ccc(Br)cc3)ccc21 | x | -2 | 5.2µM* | -6
Cn1nccc1C(=O)NC1CC(C)(C)Cc2c1cnn2-c1ccc(F)cc1 (stereo not drawn) | -6% | 0 | 77% | 28
